# Source: PubChem
# This is a sample that favours compounds with a hit; in the whole collection about 18% have one here.
# TDP1 cell noCPT: qHTS for Inhibitors of human tyrosyl-DNA phosphodiesterase 1 (TDP1): qHTS in cells in absence of CPT. AID 686978, 2013. Potency, µM (highest dose often 46.2 µM), for inactives: top-dose activity change, negative = growth inhibition, hits mostly inhibitors. 420,000 compounds, 15% hits. DT40 Tdp1-/- hTDP1 cells, no CPT, ATP luminescence, 48 h; note: potency is the fitted concentration of half-maximal effect; nearly all actives have a fitted effect of over 55% in size
#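 Luminescent ATP content (CellTiter-Glo) served as the growth readout. Knockout chicken DT40 cells expressing human TDP1 were exposed to compounds without camptothecin for a minimum 48 hr at 37 °C.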
# IL1B secr inh: qHTS for Inhibitors of Inflammasome Signaling: IL-1-beta AlphaLISA Primary Screen; THP-1 LPS/ATP IL-1B secretion, AlphaLISA, 16 h; stronger effect = lower value; activity change, % at 57.5 µM; 360,000 compounds, 4.7% hits; AID 743279, 2014; in the data active = activity change below about -50%; inconclusive = mostly about -30% to -49%
#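 THP-1 cells pretreated 1 hr with compounds (up to 57.5 uM final), then stimulated with LPS (250 ng/mL final) plus ATP (1.25 mM final); secreted IL-1B measured by AlphaLISA after 16 hr, decreased signal indicating inhibition.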
# TDP1 cell CPT: qHTS for Inhibitors of human tyrosyl-DNA phosphodiesterase 1 (TDP1): qHTS in cells in presence of CPT | chicken DT40 Tdp1-/-;hTDP1 cells + 20 nM CPT, ATP luminescence, 48 h | Potency, µM (series often up to 46.2 µM), for the others: at the highest dose activity change, negative = growth inhibition, hits mostly inhibitors | 420,000 compounds, 12% hits | AID 686979, 2013; note: potency is the fitted concentration of half-maximal effect; nearly all actives have a fitted effect of over 55% in size
#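 Cell growth measured by CellTiter-Glo luminescence after a minimum 48 h, 37 C compound exposure with 20 nM CPT in Tdp1-knockout DT40 cells stably expressing hTDP1, seeded 400/well; qHTS titration format.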
# RORgamma inh: qHTS for inhibitors of ROR gamma transcriptional activity; Nuclear receptor ROR-gamma (Mus musculus), P51450; Drosophila S2 Gal4-RORgamma UAS-luciferase reporter, 20 h; Potency, µM (titrated, usually from 53.6 µM), inactives show at the highest dose activity change, negative = inhibition, actives largely listed as inhibitors; 310,000 compounds, 5.4% hits; note: potency is the fitted concentration of half-maximal effect; nearly all actives have a fitted effect of over 60% in size
# Target sequence (P51450 whole entry, looked up, the tested form may be a part): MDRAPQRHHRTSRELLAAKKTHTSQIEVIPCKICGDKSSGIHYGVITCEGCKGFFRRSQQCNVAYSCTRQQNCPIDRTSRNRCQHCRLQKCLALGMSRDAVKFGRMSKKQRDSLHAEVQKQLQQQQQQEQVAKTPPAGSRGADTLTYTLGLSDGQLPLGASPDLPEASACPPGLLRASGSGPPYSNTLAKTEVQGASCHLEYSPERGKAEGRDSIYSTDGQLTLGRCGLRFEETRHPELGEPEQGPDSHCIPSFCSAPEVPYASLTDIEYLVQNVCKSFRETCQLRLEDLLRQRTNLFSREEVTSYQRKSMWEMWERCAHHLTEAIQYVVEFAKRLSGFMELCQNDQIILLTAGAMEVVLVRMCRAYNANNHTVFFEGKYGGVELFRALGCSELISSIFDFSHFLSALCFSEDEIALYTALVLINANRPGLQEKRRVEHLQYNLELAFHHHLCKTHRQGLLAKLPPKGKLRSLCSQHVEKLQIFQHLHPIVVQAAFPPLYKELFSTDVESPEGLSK
#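 Luciferase reporter read in Schneider cells carrying Gal4-RORγ (mouse) and UAS-Photinus luciferase; cells given compound 1 h before 700 uM copper sulfate induction, then incubated 20 h at ambient temperature.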
# LDHA inh: qHTS assay for inhibitors of human lactate dehydrogenase; 480,000 compounds, 0.15% hits; purified LDHA, NADH/diaphorase-resazurin fluorescence; stronger effect = lower value; L-lactate dehydrogenase A chain (Homo sapiens), P00338; AID 1347041, 2019; activity change, % (values are at about 110 or 230 µM); in the data active = activity change below about -30%; inconclusive = mostly about -25% to -30%;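 note: plate controls were DMSO wells for no effect and wells without enzyme for full effect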
#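 Enzyme activity of human lactate dehydrogenase 5 (2 nM; 0.06 mM NADH, 0.2 mM pyruvate, 5 min, RT) is measured via a resazurin/diaphorase fluorescence readout of residual NADH.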
# VP16 counter: VP16 counterscreen qHTS for inhibitors of ROR gamma transcriptional activity. Drosophila S2 Gal4-VP16 UAS-luciferase, luminescence, 20 h. Potency, µM (top dose mostly 53.6 µM), for inactives: at the top dose activity, negative = inhibition, actives largely listed as inhibitors. 310,000 compounds, 3.5% hits. AID 2546, 2010;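 note: Gal4-VP16 expression switched on by copper sulfate through the metallothionein promoter; potency is the fitted concentration of half-maximal effect; nearly all actives have a fitted effect of over 50% in size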
# * hit, by the source's call; i = inactive; ? = inconclusive; nt = no result given; [ ] = another dose, or the depositor's remark. Unless noted, calls come from the whole dose curve; as a rule, active = well fitted curve in the direction sought with a large enough effect; inconclusive = small, poorly fitted or top-dose-only effect, or another doubt; inactive = no such curve, though single readings can be large; an effect the other way counts as inactive or inconclusive. Unless noted, % is set by controls: 0 for no effect and ±100 for the full control effect.
SMILES,TDP1 cell noCPT,IL1B secr inh,TDP1 cell CPT,RORgamma inh,LDHA inh,VP16 counter
Brc1ccc(/C=N/Nc2nc3ccccc3o2)cc1,-3.6%,-10.4,-23.7%,8.91µM*,-1.0,?
C=CCSC1=N/C(=C\c2ccc(OC)cc2)C(=O)S1,nt,nt,nt,nt,2.9,nt
C(=C1c2ccccc2-c2ccccc21)c1ccncc1,23.1µM*,-78.2*,?,nt,-4.4,nt
O=C1C(Cl)=C(NCCN2CCCCC2)C(=O)c2ccccc21,?,-100.7*,4.11µM*,10µM*,5.4,?
Cc1ccccc1C(=O)Nc1cccc(-c2nnc(SCC(=O)N3CCc4ccccc43)n2C)c1,nt,nt,nt,nt,10.8,nt
S=C(NCCc1ccccc1)NCc1cccc(Cl)c1,3.2%,7.7,1.5%,17.8%,1.5,-5.8%
COC(=O)C1=C(C#N)NC(C)=C(C(=O)OC(C)C)C1c1cccc([N+](=O)[O-])c1 (stereo not drawn),18.8µM*,nt,29.9µM*,-16.1%,nt,-2.6%
O=c1[nH]c(C2CCCCC2)nc2ccccc12,0.3%,7.8,-27.2%,19.5%,-10.8,2.3%
COc1ccc(CN(CC2CCC(C(=O)O)CC2)C(=S)Nc2cc(Cl)ccc2OC)cc1 (stereo not drawn),1.9%,13.8,-5.3%,?,-6.8,-9.0%
COC(=O)C1=C(C(=O)OC)[C@]2([C@H]3CCCCN[C@@H](Cc4ccccc4)C(=O)N3Cc3ccccc3)C=C[C@H]1O2,6.51µM*,-4.5,5.8µM*,nt,-6.9,nt
CCOC(=O)c1cn[nH]c1S(=O)(=O)N1CCCC1,nt,nt,nt,nt,8.8,nt
CC(C)C[C@H](NC(=O)[C@@H](O)[C@H](N)Cc1ccccc1)C(=O)O,22.4µM*,nt,-20.3%[92.5 µM],-1.2%,nt,-8.2%
Cc1cc(C)nc(NC(=S)Nc2ccc(F)cc2F)c1,4.0%,16.2,-3.5%,0.708µM*,-6.1,-29.6%
O=C(Nc1ccc(Br)cc1)C1CCN(C(=O)c2ccc(F)cc2)CC1,?,-73.2*,?,36.8%,-0.1,4.4%
COc1cccc(NC(=S)N(CCCN2CCC(C)CC2)Cc2cccs2)c1,?,-22.7,-27.1%,-23.3%,-4.9,17.9%
Cc1nnc(SCc2c(C(=O)NCC(C)C)oc3ccccc23)s1,nt,nt,nt,nt,-5.1,nt
CCOC(=O)c1c(NC(=O)CCS(=O)(=O)c2ccccc2)sc2c1CC(C)(C)NC2(C)C,?,i,-97.6%,-0.5%,-3.0,-1.2%
COc1cc(/C=C/C(=O)Nc2ccc3[nH]c(=O)[nH]c3c2)cc(OC)c1OC,2.4%,-72.1*,3.3%,18.1%,-2.0,-13.6%
c1csc(C2Nc3cccc4cccc(c34)N2)c1,?,-26.7,16.4µM*,-21.2%,11.6,-16.7%
O=C(Nc1ccc2nc[nH]c(=O)c2c1)c1ccc(Cl)cc1Cl,nt,nt,nt,nt,-1.9,nt
Cc1cccnc1NC(=S)Nc1ccc(F)cc1F,-16.2%,-12.1,-3.5%,6.31µM*,-4.2,?
Cc1cccn2c(=O)c3cc(C(=O)NCc4ccco4)c(=N)n(C(C)C)c3nc12,-28.3%,-29.9,-26.1%,-7.6%,-4.9,-6.5%
COc1cccc(OCCn2cccc2/C=C2/C(=N)N3OC(C)=CC3=NC2=O)c1,20.1%,38.4,-9.4%,-1.3%,-1.0,-4.0%
CC/C(=N\NC(=O)c1ccc(CN(C)S(=O)(=O)c2ccc(C)cc2)cc1)c1ccc(OC(F)F)cc1,20.6µM*,-15.5,?,-41.7%,-11.5,?
